A number with no mark means an inactive call.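 Rule for the calls: active = inhibition at or above 50% relative to wild type and mutant plate controls; inactive = inhibition below 50%.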

The assay in a line: inhibitors of Chlamydomonas gravitaxis, primary screen, whole organism, Chlamydomonas reinhardtii, WT vs cilia-less mutant, absorbance, 96-well (AID 463189).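 Note: 0% = wild type cc124 cells in DMSO and 100% = ciliumless bld1 mutant cells.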 The following applies: OD600 absorbance, 2 days, at 10 µM, stronger effect = higher value.
By inhibition is commonly meant the relative decrease from the control value, in per cent. As to `CCn1cnc2c(Nc3cccc(Cl)c3)nc(N[C@@H]3CCCC[C@@H]3N)nc21`, the inhibition is 4.56%. In the case of `Nc1ccc(CCN2CCN(c3cccc(C(F)(F)F)c3)CC2)cc1`, the inhibition was 40.5%. Under `CCN(CC)C(=O)N[C@H]1C=C2c3cccc4[nH]cc(c34)C[C@H]2N(C)C1` stands 8.76%. The value for `C[C@@H]1O[C@@H](O[C@H]2C[C@@H](O)[C@]3(CO)[C@@H]4C(CC[C@]3(O)C2)[C@@]2(O)CC[C@H](C3COC(=O)C3)[C@@]2(C)C[C@H]4O)[C@H](O)[C@H](O)[C@H]1O` (some centres undefined) was 0.796%. As for `c1ccc(CCCN2CCN(CCOC(c3ccccc3)c3ccccc3)CC2)cc1`, the inhibition was 20%. The value for `CCCN(CCC)CCc1c[nH]c2ccc(C(N)=O)cc12` was -0.498%; that for `C[C@@H](N)Cc1cnc[nH]1` was -0.522%; that for `NC(Cc1cc(O)c(O)cc1O)C(=O)O` (centres undefined) was -1.78%. In the case of `NCCc1ccc(S(=O)(=O)F)cc1`, the inhibition was 0.651%. Under `N[C@@H](Cn1ccc(=O)[nH]c1=O)C(=O)O` stands -4.9%. Regarding `O=S1(=O)N(CCN2CC=C(c3c[nH]c4cc(F)ccc34)CC2)c2cccc3c2N1CCC3`, the inhibition is -4.93%. On to `C=CCN1CC[C@]23c4c5ccc(O)c4O[C@H]2/C(=N/NC(=O)c2ccccc2)CC[C@@]3(O)[C@H]1C5`, for which the inhibition was 2.64%.

Turning to `Nc1ncnc2c1ncn2[C@@H]1O[C@H](COP(=O)(O)CP(=O)(O)OP(=O)(O)O)[C@H](O)C1O` (some centres undefined), the inhibition was 8.43%. Under `c1ccc2nc(N3CCNCC3)ccc2c1` stands 4.23%.

Source of the values: PubChem BioAssay.
